# Inconclusive results are not listed. Active and inactive are the calls of the source. Calls come from the whole dose curve; as a rule, active = well fitted cell-killing curve with a large enough effect; inconclusive = small, poorly fitted or top-dose-only effect; inactive = flat fitted curve, though single readings scatter.
# Experiment: Cell Viability - LYMP2-015 (AID 971);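 note: cells exposed to compound for 24 h; 0% = DMSO only and full effect = 92 µM tetraoctylammonium bromide; nearly all actives have a fitted effect of over 55% in size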
# Conditions: LYMP2-015 lymphoblastoid cell viability; series mostly up to 92.2 µM; activity change, negative = lower viability: at the top concentration
# Excerpt: NIH Chemical Genomics Center [NCGC]
# NIH Molecular Libraries Screening Centers Network [MLSCN]
# National Institutes of Environmental Health Sciences [NIEHS]
# National Toxicology Program [NTP]
# We have developed a 1536-well cell-based assay for quantitative high throughput screening (qHTS) against a number of cell lines to determine in vitro cytotoxicity of small molecules. This particular assay uses a human lymphoblastoid cell line (LYMP2-015) purchased from Coriell Institute for Medical Research.
# NCGC Assay Protocol Summary:
# The CellTiter-Glo luminescent cell viability assay (Promega) is a homogeneous method to measure the number of viable cells in culture. The end point readout of this assay is based on quantitation of intracellular ATP, an indicator of metabolic activity, using the luciferase reaction. Luciferase catalyzes the oxidation of beetle Luciferin to oxyluciferin and light in the presence of ATP. The luminescent signal is proportional to amount of ATP present.
# Using the CellTiter-Glo luminescent cell viability assay, the amount of cellular ATP was measured in the lymphoblastoid cell line with complete culture medium following compound treatment for 24 hours. The assay was performed in opaque white Kalypsys 1536-well plates. In the screen, tetraoctylammonium bromide was used as positive control. Library compounds were measured for their ability to cause acute toxicity in the cell line, as reflected by a decrease in intracellular ATP levels, in a concentration-dependent manner. […] AC50 values were determined from concentration-response data modeled with the standard Hill equation.
# qHTS protocol for CellTiter Glo lymphoblastoid cellular assay
# [Step] [Parameter] [Value] [Description]
# 1. Reagent; 5 uL; 2500 lymphoblastoid cells/well
# 2. Time; 5 hr; 37 C incubation
# 4. Controls; 23 nL; Tetraoctylammonium bromide 6.4pM to 92 uM
# 5. Time; 24 hr; 37 C incubation
# 6. Reagent; 5 uL; CellTiter Glo reagent
# 7. Time; 30 min; Room Temperature
# 8. Detection; Luminescence; Viewlux plate reader
# Keywords: cell viability, cytotoxicity, lymphoblastoid cell line, luminescence, NTPHTS, NTPHTS_NCGC, NIEHS, DSSTox, MLSMR, MLSCN, NIH Roadmap, qHTS, NCGC
row,SMILES,"activity change, negative = lower viability"
1,c1ccc(C2CO2)cc1 (stereo not given),5.15% (inactive)
2,c1ccc(P(c2ccccc2)c2ccccc2)cc1,-3.32% (inactive)
3,C/C=C/CC#N,-9% (inactive)
4,O=C(Cl)OCc1ccccc1,-6.1% (inactive)
5,S=c1[nH]c2ccccc2[nH]1,-1.15% (inactive)
6,CNC(=O)O/N=C/C(C)(C)S(C)=O (stereo not given),-18.6% (inactive)
7,CN(C)C(=O)Nc1ccc(Cl)cc1,1.51% (inactive)
8,OCCOCCO,-3.2% (inactive)
9,CC(C)(C)OOC(=O)c1ccccc1,6.72% (inactive)
10,CCCN(CCC)c1c([N+](=O)[O-])cc(C(F)(F)F)cc1[N+](=O)[O-],0.271% (inactive)
11,Nc1ccc(Cl)c(Cl)c1,4.48% (inactive)
12,Clc1ccccc1,-3.8% (inactive)
13,Cc1ccc(N)cc1N,-17.3% (inactive)
14,Nc1cc(Cl)ccc1Cl,-20.2% (inactive)
15,CC(C#N)CCC#N (stereo not given),-8.77% (inactive)
16,Cc1ccc(OP(=O)(Oc2ccc(C)cc2)Oc2ccc(C)cc2)cc1,-6.62% (inactive)
17,ClC(Cl)c1ccccc1,-2.93% (inactive)
18,O=C(O)CCl,-10.1% (inactive)
19,CCCCC(=O)Cl,-3.76% (inactive)
20,O=[N+]([O-])c1cccc2c([N+](=O)[O-])cccc12,-15.6% (inactive)

row,SMILES,"activity change, negative = lower viability"
1,CC(C)CC(C)N (stereo not given),-18.9% (inactive)
2,c1ccc2c(c1)CCNC2,-3.78% (inactive)
3,Oc1cc(Cl)c(Cl)c(Cl)c1Cl,-21.4% (inactive)
4,OCCCCO,-4.42% (inactive)
5,O=[N+]([O-])c1ccccc1-c1ccccc1,-11.5% (inactive)
6,O=c1ccc(=O)[nH][nH]1,-5.98% (inactive)
7,Cc1ccc(N=C=O)cc1N=C=O,-21% (inactive)
8,c1ccc(N=NNc2ccccc2)cc1,-23.5% (inactive)
9,CCOC(=O)C1OC1(C)c1ccccc1 (stereo not given),-21.1% (inactive)
10,COc1ccc(C=O)cc1,-8.49% (inactive)
11,Cc1cc(-c2cc(C)c(N)c(C)c2)cc(C)c1N,-3.46% (inactive)
12,O=C(O)c1cc(Cl)ccc1Cl,-10.4% (inactive)
13,N#CC(Cl)(Cl)Cl,7.12% (inactive)
14,Cc1cc(-c2ccc(N)c(C)c2)ccc1N,-2.07% (inactive)
15,Oc1c(Cl)cccc1Cl,-1.08% (inactive)
16,CN(C)C(=O)Cl,-11.1% (inactive)
17,CCCCCc1cc(O)cc(O)c1,-9.37% (inactive)
18,C=COC(C)=O,-13.4% (inactive)
19,ClCC(Cl)Cl,-5.99% (inactive)
20,Nc1ccc2ccccc2c1,-1.43% (inactive)

# Source: PubChem BioAssay (NCATS)
